Source: PubChem BioAssay (National Center for Advancing Translational Sciences (NCATS))
Shown are actives, neighbours in structure and some others; about 0.86% of the full set was active somewhere.
NS1 function inh = blocks influenza NS1 protein function | AID 2326 | Potency, µM (highest dose often 46.1 µM), inactives show at the highest dose activity, positive = more growth | 270,000 compounds, 0.4% hits; calls by dose curve; note: actives are rising curves; nearly all actives have a fitted effect of over 50% in size
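Growth recovery, yeast-based: influenza A NS1 expressed in S. cerevisiae causes slow growth, and suppressors are detected by OD600. The parent strain without NS1 is used as positive control.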
AmpC no deterg = inhibitors of E. coli AmpC beta-lactamase without detergent; AmpC nitrocefin hydrolysis, absorbance 480 nm, 0.0001% Triton; Potency, µM (titrated, usually from 57.1 µM), for the others: at the top dose activity change, negative = inhibition, most hits filed as inhibitors; 330,000 compounds, 0.52% hits; AID 485341;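 note: plate controls were no compound for no effect and no enzyme for full effect; nearly all actives have a fitted effect of over 20% in size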
Target sequence (P00811 whole entry, looked up): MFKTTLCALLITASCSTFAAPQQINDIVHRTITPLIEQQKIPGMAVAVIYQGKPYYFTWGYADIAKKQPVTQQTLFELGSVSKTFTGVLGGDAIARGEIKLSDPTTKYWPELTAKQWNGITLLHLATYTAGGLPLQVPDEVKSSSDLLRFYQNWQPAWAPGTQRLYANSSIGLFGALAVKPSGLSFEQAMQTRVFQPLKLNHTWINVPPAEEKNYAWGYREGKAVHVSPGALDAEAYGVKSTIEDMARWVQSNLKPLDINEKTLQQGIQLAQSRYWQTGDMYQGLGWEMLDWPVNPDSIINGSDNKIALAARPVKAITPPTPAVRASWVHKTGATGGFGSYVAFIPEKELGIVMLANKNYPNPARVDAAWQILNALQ
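AmpC (5.3 nM in the dispensed reagent) in 20 mM phosphate pH 7.0 with 0.01% (detergent screen) or 0.0001% Triton X-100 was preincubated with compounds for 15 min at room temperature. Nitrocefin was then added from an 800 uM solution, and hydrolysis was followed at 480 nm.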
AMA1-RON2 inh = inhibitors of Plasmodium falciparum AMA1-RON2 interaction; 360,000 compounds, 0.2% hits; AlphaScreen AMA1-biotinylated RON2 peptide binding; Potency, µM (doses to about 58.2 µM), for inactives: top-dose activity change, negative = inhibition, most hits filed as inhibitors;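 note: 0% = vehicle wells and -100% = peptide control; nearly all actives have a fitted effect of over 45% in size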
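AMA1 (3D7) with his tag at 25 nM final met compounds first, then biotinylated RON2 peptide at 25 nM; detection used donor plus acceptor beads, 10 µg/mL apiece, read by AlphaScreen after 30 min at room temperature.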
AmpC inh detg = inhibitors of E. coli AmpC beta-lactamase with detergent; P00811; AmpC hydrolysis of nitrocefin, absorbance 480 nm, 0.01% Triton; Potency, µM (titrated, usually from 114 µM), for the others: at the highest dose activity change, negative = inhibition, usual class: inhibitors; AID 485294; 370,000 compounds, 0.041% hits;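 note: 0% = no-compound wells and -100% = no-enzyme wells; nearly all actives have a fitted effect of over 25% in size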
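20 mM phosphate pH 7.0 + 0.01% (detergent screen) or 0.0001% Triton X-100; 5.3 nM AmpC reagent; cpd preinc 15 min RT; nitrocefin (800 uM stock) to start; A480 q20 s × 4 min; Activity was normalised to no-enzyme and no-compound control wells.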
The depositor's hits bear a star; ? = inconclusive; / = not tested or not shown. Unless noted, calls come from the whole dose curve; as a rule, active = well fitted curve in the direction sought with a large enough effect; inconclusive = small, poorly fitted or top-dose-only effect, or another doubt; inactive = no such curve, though single readings can be large; an effect the other way counts as inactive or inconclusive. Potency is the fitted concentration of half-maximal effect.

SMILES | NS1 function inh | AmpC no deterg | AMA1-RON2 inh | AmpC inh detg
CCCCCn1c(C(Cc2ccccc2)NC(=O)COC)nc2ccccc21 (stereo not given) | -30% | 1.3µM* | 39% | ?
COc1ccc(C(C#N)=C2C=CC(=NO)C=C2)cc1 | -92% | -28% | 16µM* | 1%
CC(C)(C)OC(=O)NCCc1nnc(S(=O)(=O)Cc2ccc(Cl)cc2Cl)o1 | -67% | 0.32µM* | -2% | ?
CCSc1nc2c(c(=O)[nH]1)C(c1cccs1)C(C(=O)OC)=C(C)N2 (stereo not given) | 20% | -20% | 6% | ?
Cc1ccsc1C=Nc1c(C)n(C)n(-c2ccccc2)c1=O | 0% | -14% | 2% | -23%
CN(C)/C=C1\SC(=S)N(c2ccc(F)cc2)C1=O | -3% | 13% | 10% | 1%
N#Cc1ccccc1OCC(=O)NCC(c1cccs1)N1CCOCC1 (stereo not given) | 3% | 5% | -9% | 2%
Cc1c(O)nc(SCC(=O)Nc2ccc3c4c(cccc24)CC3)n(-c2ccc(F)cc2)c1=O | 21% | 28µM* | -1% | -3%
C#CCn1cc(/C=N/NC(=O)c2cc3ccccc3o2)c2ccccc21 | 7% | 28µM* | -3% | ?
Cc1ccc(-c2nc(C#N)c(NCc3cccc4c3OCO4)o2)cc1 | -34% | 0.32µM* | -21% | 8%
Cc1cc(C(=O)N/N=C/c2cc([N+](=O)[O-])ccc2O)c2ccccc2n1 | 5% | -58% | ? | -8%
Nc1c(C(=O)NCC2CCCO2)sc2nc3c(c(-c4ccco4)c12)CC/C3=C\c1ccco1 (stereo not given) | ? | 0% | 8.9µM* | -6%
O=C(c1ccccc1)N1CCN(c2ccc(NCc3ccc4c(c3)OCO4)cc2)CC1 | ? | 11% | 28µM* | 0%
COc1ccc(-n2ccn(Cc3ccccc3C)c(=O)c2=O)cc1 | / | / | / | 25%
Cc1ccc(NC(=O)Nc2cc(S(=O)(=O)N(C)C)ccc2C)cc1 | / | 25µM* | 0% | -8%
Cn1cc(Cl)c(C(=O)Nc2cccc(Cl)c2Cl)n1 | -3% | 7.1µM* | -2% | 2%
CC(OC(=O)c1ccccc1NCCO)C(=O)NC1CCCCC1C (stereo not given) | / | -7% | -7% | ?
Cc1ccc(CSc2sc(C(=O)c3ccccc3)c(N)c2C#N)cc1 | -3% | 10µM* | 6% | 0%
Nc1cc(C(=O)OCC(=O)N2CCC(Cc3ccccc3)CC2)ccc1Cl | / | -22% | 5% | 2%
CCCCNc1nc2ccccc2n1CC(=O)Nc1c(C)cccc1CC | -9% | 20µM* | -7% | -7%
CC(C)=NOc1nc(NC(=O)NS(=O)(=O)c2ccccc2Cl)nc(N(C)C)n1 | / | / | -16% | /
Cc1cccc(NC(=O)c2oc3ccc(S(=O)(=O)N4CCCCC4)cc3c2C)c1C | / | / | / | -3%
Cc1cc(C)c(NC(=O)CSc2nc3nc(C)cc(C)n3n2)c(C)c1 | / | / | / | -5%
O=C(NC1CCCCC1)C(=O)c1c(-c2ccccc2)[nH]c2ccccc12 | 27% | 13µM* | -5% | -10%
CCOC(=O)C1CCN(C2=C(NS(=O)(=O)c3ccc(Cl)cc3)C(=O)c3ccccc3C2=O)CC1 | 5% | -23% | 13µM* | 4%
SMILES | NS1 function inh | AmpC no deterg | AMA1-RON2 inh | AmpC inh detg
O=C(O)c1cc(O)c2c(c1)[C@@H]([C@H]1c3cc(C(=O)O)cc(O)c3C(=O)c3c(O[C@@H]4O[C@H](CO)[C@@H](O)[C@H](O)[C@H]4O)cccc31)c1cccc(O[C@@H]3O[C@H](CO)[C@@H](O)[C@H](O)[C@H]3O)c1C2=O | / | 1.3µM* | 1.4µM* | /
CCOC(=O)/C(=N/Nc1ccccc1)N1CCCc2ccccc21 | 17% | 25µM* | ? | 18%
Cc1ccc(S(=O)(=O)N(C)C)cc1NC(=O)Nc1ccccc1 | 0% | -55% | -9% | 1%
CCOc1ccc(-n2cc(-c3ccc(OC)c(OC)c3)[nH]c2=S)cc1 | / | 0% | 60% | -2%
O=C1C(Cl)=C(NCCc2ccccc2)C(=O)c2ccccc21 | / | / | 13µM* | /
Cc1ccc(NC(=S)/N=C(\N)Nc2nc(C)c3cc(C)ccc3n2)c(C)c1 | 16% | -29% | 33% | -5%
COc1ccc(NC(=O)c2cc(-c3ccc(C)c(C)c3O)n[nH]2)cc1Cl | 2% | 18µM* | 109% | ?
COC(=O)c1cc2c(-c3ccccc3)cc3ccccn3c-2c1C(=O)OC | 23% | 88% | 18µM* | -17%
O=C(N/N=C(/CC(=O)c1cccs1)C(F)(F)F)c1ccc(O)cc1 | 18% | 7.9µM* | 30% | -6%
C=CCN1C(=O)/C(=C\C=C2\N(C)c3ccccc3C2(C)C)SC1=S | 1% | 3% | 9% | -7%
O=c1[nH][nH]c2c(N=Cc3ccccc3O)ccc(F)c12 | 6% | -45% | 11µM* | ?
CO/C=C\C=C/c1nnn(-c2ccc(Cl)cc2)n1 | -45% | 11µM* | ? | -5%
N#C/C(=C/c1ccc(O)c(O)c1)C(=O)NCc1ccc(Cl)cc1 | 7% | -38% | -3% | -5%
Cn1c(=Nc2ccccc2)sc2ccccc21 | -13% | -32% | 11% | 4%
CCOC(=O)N1CCN(C(=O)CS(=O)(=O)c2cn(Cc3ccc(Cl)cc3)c3ccccc23)CC1 | 7% | ? | 6% | ?
Nc1n[nH]c2cc(=O)n(-c3cccc(C(F)(F)F)c3)nc12 | / | -11% | 49% | 5%
Cc1nc(S(=O)(=O)c2ccc(Cl)cc2)c(NCc2ccccc2)o1 | 3% | -55% | -3% | 56µM*
COc1cc(C(=O)N(Cc2ccc(N(C)C)cc2)CC2CCCO2)cc(OC)c1OC (stereo not given) | / | / | / | 2%
CC(C)N(C)Cc1nnnn1CC(=O)N(C)Cc1ccc(F)cc1 | 5% | 1% | 1% | 4%
COc1ccc(NC(=O)c2cccc(Oc3ccc([N+](=O)[O-])cc3Cl)c2)cc1 | ? | 2.5µM* | ? | ?
CCC(=O)NC(=S)Nc1ccc(S(=O)(=O)NC2CCCCC2)cc1 | -14% | 13µM* | -3% | 10%
CC1(C)Nc2ccc(O)cc2-c2c1ssc2=S | -11% | -30% | ? | -11%
CCCN(c1ccc(OCC)cc1)c1ncnc2nc[nH]c12 | -34% | 0.71µM* | -2% | ?
CCCCc1nc(SCC(=O)N2CCOCC2)c2c(=O)n(C)c(=O)n(C)c2n1 | 0% | 50% | -11% | 5%
Cc1ccccc1Nc1n[nH]c(=S)s1 | / | / | 102% | /
Cc1cccc(C)c1NC(=O)CN(C)C(=O)COc1cccc2c1OC(C)(C)C2 | / | 33% | -2% | 0%
COc1ccc(Nc2nc(C)cc(C)c2C(N)=O)cc1 | 1% | -6% | -21% | ?
Cc1cccc(N2CSC3=C(C#N)C(c4ccc(C)o4)CC(=O)N3C2)c1 (stereo not given) | 1.8µM* | -46% | / | ?
